These results are taken from PubChem BioAssay (NCATS).

Test [1] deals with Calcium and integrin-binding protein 1 (Homo sapiens) (UniProt Q99828). The experiment in a line: Primary qHTS for Identification of Calcium Integrin Binding Protein 1 (CIB1) Competitor (AID 1508620). Further: top concentration of the series differs between compounds; on the % scale 0 is the no-effect control and ±100 the full control effect. In outline: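 Fluorescence polarization competition: GST-tagged CIB1 (1 uM final) preincubated with compound 15 min at room temperature, then FITC-labelled alphaIIb peptide (100 nM final) added. After 15 min at room temperature, polarization read at Ex 480/Em 540.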
Chain of Calcium and integrin-binding protein 1 (Homo sapiens) (Q99828 whole entry, looked up): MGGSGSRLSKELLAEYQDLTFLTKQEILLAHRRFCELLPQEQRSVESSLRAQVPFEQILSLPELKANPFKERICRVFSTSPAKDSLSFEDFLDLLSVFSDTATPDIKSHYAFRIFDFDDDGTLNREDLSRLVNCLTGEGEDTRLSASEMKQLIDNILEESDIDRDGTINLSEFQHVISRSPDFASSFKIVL
For orientation: In qHTS, concentration-response curves come from the screen itself.

The target in test [2] is Glutathione peroxidase 1 (Homo sapiens) (UniProt P07203). Nature of the test: Primary qHTS Assay for Inhibitors of Recombinant Selenoprotein Glutathione Peroxidase 1 (GPX1) (AID 1845191). Further: nearly all actives have a fitted effect of over 65% in size. In outline: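 GR-coupled assay: compounds preincubated 30 min at room temperature with GPX1, then reaction started with CHP; final 10 nM GPX1, 1 mM GSH, 0.5 mM CHP, 0.5 mM NADPH, 100 nM GR, 0.01% BSA, pH 7.5 Tris buffer. NADPH fluorescence (340/450 nm) read at 0 and 15 min.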
Chain of Glutathione peroxidase 1 (Homo sapiens) (P07203 whole entry, looked up): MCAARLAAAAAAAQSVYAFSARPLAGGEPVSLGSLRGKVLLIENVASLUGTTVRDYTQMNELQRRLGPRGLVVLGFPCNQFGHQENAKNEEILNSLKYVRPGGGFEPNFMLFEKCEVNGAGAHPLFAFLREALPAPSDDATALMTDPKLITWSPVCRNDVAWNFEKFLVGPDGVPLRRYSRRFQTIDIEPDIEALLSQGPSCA

For test [3], the target named is Phospholipid hydroperoxide glutathione peroxidase GPX4 (Homo sapiens) (UniProt P36969). The experiment in a line: Primary qHTS Assay for Inhibitors of Recombinant Selenoprotein Glutathione Peroxidase 4 (GPX4) (AID 1845192). Further: nearly all actives have a fitted effect of over 65% in size. In outline: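 GR-coupled assay: recombinant GPX4 preincubated 30 min with compound at room temperature; final 200 nM GPX4, 1 mM GSH, 0.5 mM cumene hydroperoxide, 0.5 mM NADPH, 100 nM GR, 0.01% BSA, pH 7.5 Tris. NADPH fluorescence (340/450 nm) read at 0 and 15 min.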
Chain of Phospholipid hydroperoxide glutathione peroxidase GPX4 (Homo sapiens) (P36969 whole entry, looked up): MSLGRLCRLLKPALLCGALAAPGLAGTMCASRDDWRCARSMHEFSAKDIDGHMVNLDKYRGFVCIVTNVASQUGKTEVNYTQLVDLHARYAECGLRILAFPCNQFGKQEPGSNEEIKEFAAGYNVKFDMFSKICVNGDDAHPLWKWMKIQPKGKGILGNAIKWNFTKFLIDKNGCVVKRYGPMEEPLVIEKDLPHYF

The next test has as its system CRL-7250. The experiment in a line: Cytotoxic Profiling of Annotated Libraries Using Quantitative High-Throughput Screening (AID 1296008). Further: nearly all actives have a fitted effect of over 60% in size. Further: potency means the concentration at half of the fitted maximal effect. On max response: on the % scale 0 is the no-effect control and ±100 the full control effect. The conditions noted are these: Five cell lines viability, CellTiter-Glo ATP luminescence, 48-72 h; max response: active compounds read low. In outline:
(§1)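 Cells exposed to compounds for 48 or 72 hr at 37 degrees Celsius. Viability read as ATP-coupled luminescence with CellTiter-Glo after 10 min at room temperature.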
On the technique in general: In ATP-based viability assays light output follows the ATP content of the culture.

In test [4] the test system is Zika virus NS2B-NS3 protease (unlinked complex). The experiment in a line: Primary screen GU Rhodamine qHTS for Zika virus inhibitors: Unlinked NS2B-NS3 protease assay (AID 1347159). Further: on the % scale 0 is the no-effect control and ±100 the full control effect; nearly all actives have a fitted effect of over 60% in size. The method in brief:
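Percent inhibition derives from the 15-min fluorescence change (ex 480, em 540 nm), normalized to no-enzyme and no-inhibitor wells. Reactions contained 25 nM NS2B-NS3 complex and 1.5 microM substrate in 10 mM Tris-HCl pH 8.0.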

Test [5] has as its system Zika virus NS2B-NS3 protease (linked construct). Nature of the test: Primary screen NINDS Rhodamine qHTS for Zika virus inhibitors (AID 1347160). Further: on the % scale 0 is the no-effect control and ±100 the full control effect; nearly all actives have a fitted effect of over 55% in size. In outline:
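In 10 mM Tris-HCl pH 8.0 containing 0.01% Tween 20, linked NS2B-NS3 protease (25 nM final) is exposed to test compounds for 15 min. Cleavage of 1.5 microM Rhodamine110 substrate is tracked by fluorescence over 15 min.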

The target in test [6] is Luciferin 4-monooxygenase (Photinus pyralis) (UniProt P08659). Nature of the test: Primary firefly luciferase (FLuc) qHTS assay for identification of artifact compounds. (AID 1845220). Further: nearly all actives have a fitted effect of over 60% in size. The conditions noted are these: outcome: dose series up to 54.1 µM unless noted. In outline:
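Titrated compounds were incubated 15 min at RT, protected from light, with luciferin and ATP at 10 uM; reaction started with 10 nM FLuc, luminescence imaged at 5 min, and concentration-response fitted by Hill equation.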

For test [7], the system named is Nanoluciferase (engineered Oplophorus gracilirostris luciferase). Nature of the test: Primary Nanoluciferase (NLuc) qHTS assay for identification of artifact compounds. (AID 1845222).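 Further: NLuc secreted into diluted conditioned medium of S16 cells; 0% = DMSO and -100% = no enzyme.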 In outline: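 qHTS format, against NLuc in S16 cell-conditioned medium. Nano-Glo substrate 1:100 was added after 15 min at room temperature. Luminescence was taken after a further 5 min.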

The next test deals with NIH3T3. The experiment in a line: Cytotoxic Profiling of Annotated Libraries Using Quantitative High-Throughput Screening (AID 1296008). Further: nearly all actives have a fitted effect of over 60% in size. Further: potency means the concentration at half of the fitted maximal effect. On max response: on the % scale 0 is the no-effect control and ±100 the full control effect. The conditions noted are these: Five cell lines viability, CellTiter-Glo ATP luminescence, 48-72 h; max response: active compounds read low. In outline:
as §1

A further test relates to C33A. Nature of the test: Primary qHTS to identify gynecologic anti-cancer compounds using libraries of approved drugs and bioactive compounds (AID 1345084). Further: nearly all actives have a fitted effect of over 55% in size. Further: potency means the concentration at half of the fitted maximal effect. The conditions noted are these: Gynecologic cancer cell panel viability, ATPlite luminescence, 48 h; series mostly up to 57.5 µM. In outline:
(§2)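 Luminescence from the ATPlite ATP-monitoring reagent indicates viable cell number; lower signal means cytotoxicity. Cells received compound 16 h after seeding and were exposed for 48 h across five concentrations.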

The test system of another test is CAOV3. The test is described as above. The conditions noted are these: Gynecologic cancer cell panel viability, ATPlite luminescence, 48 h; series mostly up to 57.5 µM. The method in brief:
as §2

The next test has as its system CASKI. The description is as above. The conditions noted are these: Gynecologic cancer cell panel viability, ATPlite luminescence, 48 h; series mostly up to 57.5 µM. In outline: as §2
The subject of another test is Es-2. Described as above. The conditions noted are these: Gynecologic cancer cell panel viability, ATPlite luminescence, 48 h; series mostly up to 57.5 µM. In outline: as §2
The test system of another test is Hek293T. Described as above. The conditions noted are these: Gynecologic cancer cell panel viability, ATPlite luminescence, 48 h, control line for the selectivity index; series mostly up to 57.5 µM. The method in brief:
as §2

The subject of the next test is JEG-3. The test is described as above. The conditions noted are these: Gynecologic cancer cell panel viability, ATPlite luminescence, 48 h; series mostly up to 57.5 µM. In outline: as §2
For the next test, the system named is OV90. The description is as above. The conditions noted are these: Gynecologic cancer cell panel viability, ATPlite luminescence, 48 h; series mostly up to 57.5 µM. The method in brief:
as §2

In another test the test system is PA-1. Described as above. The conditions noted are these: Gynecologic cancer cell panel viability, ATPlite luminescence, 48 h; series mostly up to 57.5 µM. The method in brief: as §2
In a further test the test system is Tov-21-G. The test is described as above. The conditions noted are these: Gynecologic cancer cell panel viability, ATPlite luminescence, 48 h; series mostly up to 57.5 µM. The method in brief:
as §2

The next test concerns Tov112D. The test is described as above. The conditions noted are these: Gynecologic cancer cell panel viability, ATPlite luminescence, 48 h; series mostly up to 57.5 µM. In outline: as §2
A short description of test [8]: Primary fluorescence-based thiol-reactive (MSTI) qHTS assay for identification of artifact compounds. (AID 1845221). Further: nearly all actives have a fitted effect of over 65% in size. The method in brief: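 Compounds were incubated 1 h at room temperature in the dark with the MSTI probe (4 uM) in PBS pH 7.4, 2% DMSO. Signals were normalized between Acetyl-MSTI and MSTI.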

Molecules are shown by their SMILES. A number with no mark means an inactive call. Results filed as inconclusive are left out. Activity calls are given as the source filed them. The call rests on the fitted dose curve; in most records, active means well fitted curve in the direction sought with a large enough effect; inconclusive means small, poorly fitted or top-dose-only effect, or another doubt; inactive means no such curve, though single readings can be large; an effect the other way counts as inactive or inconclusive.

Regarding `COc1cc(C(=O)N2CC[C@@H](O)[C@@H](N)C2)cc2nc(-c3cc4ccccc4n3CC3CC3)n(C)c12`, the Potency result in [1], in test [2] and in [3] was “inactive” each time. In the test on CRL-7250, the Potency is 20900 nM (active).
For `CCCCOC(=O)c1ccnc2cc(C(OCCN3CCCCC3)c3ccccc3Cl)sc12` (stereo not drawn), the Potency result in test [4], in [5], in [1], in test [2], in test [3] and in test [7] was “inactive” each time. Further, the Potency entry in the test with C33A, with CAOV3, with CASKI, in the test on Es-2, with Hek293T and with JEG-3 was “inactive” in each case. For the same molecule, the Potency entry with OV90, in the test with PA-1, in the test with Tov-21-G and in the test with Tov112D was “inactive” each time. Also, the molecule was called inactive in test [6]. Moreover, the results for the max response in the test on CRL-7250 and with NIH3T3 were -4.2% and -3.89%, respectively.
Take `CO[C@H]1C[C@H](O[C@H]2CC[C@]3(C=O)[C@H]4CC[C@]5(C)[C@@H](C6=CC(=O)OC6)CC[C@]5(O)[C@@H]4CC[C@]3(O)C2)O[C@H](C)[C@H]1O`: the Potency result in [4], in test [5], in test [1], in [2], in test [3] and in test [8] was “inactive” each time. Moreover, the Potency entry in test [7] is “inactive”. Moreover, in test [6], the outcome is “inactive [at 25.7 µM]”. Besides, the Potency with CRL-7250 was 112 nM (active); in the test on C33A, 100 nM (active); with CAOV3, 199 nM (active); in the test on Es-2, 141 nM (active); with Hek293T, 224 nM (active); in the test with OV90, 891 nM (active). The results for the Potency in the test on PA-1, in the test with Tov-21-G and in the test with Tov112D were 141 nM (active), 141 nM (active) and 89.1 nM (active), respectively. Moreover, the call in the test on NIH3T3 was inactive.
On to `C=C(C)[C@@]12O[C@@H]1[C@@]1(C)C(=C[C@H]2O)CC[C@@H](O)[C@@H]1C`, for which the Potency result in test [4], in test [5], in [1], in test [2], in test [3] and in test [8] was “inactive” in each case. The Potency result (in test [7]; with C33A; in the test with CAOV3; with CASKI; with Es-2; in the test with Hek293T) was “inactive” each time. For the same molecule, the Potency result in the test on JEG-3, with OV90, in the test on PA-1, in the test with Tov-21-G and in the test with Tov112D was “inactive” each time. In addition, the max response in the test on CRL-7250 was -1.42%; in the test on NIH3T3, 2.77%.
Turning to `COc1ccc2c(c1)c(CCN(C)C)cn2S(=O)(=O)c1ccccc1`, the Potency result in test [4], in test [1], in [2], in test [3], in test [8] and in test [7] was “inactive” each time. Further, the Potency result in the test on C33A, with CAOV3, in the test with CASKI, in the test on Es-2, in the test with Hek293T and in the test on JEG-3 was “inactive” throughout. For the same molecule, the Potency entry in the test with OV90, in the test with PA-1, in the test with Tov-21-G and in the test on Tov112D was “inactive” throughout. The molecule was classed as inactive (in [6]; in the test with NIH3T3). For the same molecule, in the test with CRL-7250, the max response is 1.29%.
Turning to `O=S(=O)(c1ccccc1F)N1CCOc2c(N3CCNCC3)cccc21`, the Potency entry in test [4], in test [5], in test [1], in test [2], in test [3] and in [8] was “inactive” each time. The Potency entry (in [7]; in the test with C33A; in the test on CASKI; in the test with Es-2; in the test with Hek293T; in the test on JEG-3) was “inactive” throughout. The Potency result in the test with OV90, in the test on PA-1, in the test with Tov-21-G and with Tov112D was “inactive” in each case. For the same molecule, the call in test [6] was inactive. The max response in the test on CRL-7250 was 2.13%; in the test with NIH3T3 it was 2.22%.
